Screening results: PubChem BioAssay, several laboratories
Sampled rows, rich in hits. Any-hit rate of the full collection: about 2.9%.
Shn3 inh set2 – reduction of Shn3 3'UTR firefly luciferase signal, primary screen, Schnurri-3 inhibitor project, cell-based, Clone20 osteoblasts, set 2; inhibition, % at 12.5 µM; 360,000 tested, 0.52% active; Clone20 osteoblast Shn3 3'UTR firefly luciferase, 24 h; AID 588674, 2011;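 active = mean inhibition of at least 75% with every replicate also reaching 75%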;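 note: 0% = median of neutral control wells and 100% = pilot-screen positive control compound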
CF NFkB block – inhibitors of PAF-induced NF-kB signaling, primary screen, cell-based, GFP fluorescence, uHTS. KKLEB NF-kB-GFP reporter, GFP fluorescence overnight. inhibition, % at 5 µM. 360,000 tested, 0.86% active;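 active = at least 50% inhibition at 5 µM, scaled per plate between neutral and stimulator controls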;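 note: PAF is a Pseudomonas aeruginosa culture filtrate used as stimulus; plate controls were PAF-stimulated DMSO wells for no effect and unstimulated DMSO wells for full effect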
KKLEB cytotox – cytotoxicity in KKLEB CF airway cells, primary screen, cytotoxicity control for CF NF-kB inhibitor project, cell-based, uHTS, fluorescence assay plates; activity change (cytotoxicity), % at 5 µM; 360,000 tested, 0.36% active; AID 602141, 2011; KKLEB CF airway cells viability, ATPlite luminescence, overnight; hits give low values; cells stimulated with P. aeruginosa culture filtrate;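 active = corrected activity change at or below -50% at 5 µM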
Peg3 promoter – Peg3 promoter-driven luciferase inhibitors, primary screen, cell-based, HeLa, luciferase luminescence; AID 588405, 2011; inhibition, % at 20 µM; HeLa PEG-Prom luciferase reporter, overnight; 360,000 tested, 1.7% active;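 active = inhibition of at least 50% at 20 µM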
LMP1 NFkB inh – EBV LMP1-driven NF-kappaB luciferase reporter inhibitors, primary screen, cell-based, luminescence, single point; inhibition, % at 12.5 µM; LMP1-induced NF-kappaB luciferase reporter cells; 350,000 tested, 0.69% active; AID 504558, 2011; in the data active = inhibition above about 41%;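 note: 0% = neutral control wells and 100% = reference inhibitor control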
HIF-2a block – HIF-2a reporter inhibitors, primary screen, luminescence, 786-0 RCC cells; 786-0 RCC cells HIF-2a reporter, luciferase luminescence, overnight; inhibition, % at 18.8 µM; 360,000 tested, 0.72% active;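 active = inhibition of the luminescence signal of 40% or more relative to plate controls, in a single-dose primary screen at 18.75 µM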
CF NFkB conf – inhibitors of PAF-induced NF-kB signaling, retest, confirmation, cell-based, GFP fluorescence, single concentration | shares compounds with CF NFkB block | KKLEB CF airway cells, overnight | inhibition, % at 5 µM | 1,300 tested, 64% active; in the data active = inhibition above about 40%;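 note: stimulus PAF is a Pseudomonas aeruginosa filtrate and not platelet activating factor; plate controls were DMSO wells with stimulus for no effect and unstimulated DMSO wells for full effect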
An asterisk follows results filed as active; . = no result shown.

SMILES | Shn3 inh set2 | CF NFkB block | KKLEB cytotox | Peg3 promoter | LMP1 NFkB inh | HIF-2a block | CF NFkB conf
CCOC(=O)c1c(C)n2c3c(cc(C)cc13)CCC2 | 11 | -12 | -10 | -18 | -5 | 0 | .
CCC[n+]1c(C)sc2c3c(ccc21)CCCC3 | 92* | 58* | -23 | 32 | 23 | 6 | 20
Cc1ccc(S(=O)(=O)Nc2nc3ccccc3nc2Nc2cccc(S(=O)(=O)N3CCCC3)c2)cc1 | 26 | 69* | -44 | 37 | 5 | -49 | 71*
CCOC(=O)C1CCN(C2=NC(=O)/C(=C/c3ccc(Cl)cc3)S2)CC1 | -20 | -1 | -2 | 24 | -2 | 23 | .
Fc1cccc(/C=N/Nc2nncc3ccccc23)c1 | 4 | -16 | -40 | -104 | -9 | -94 | .
N#C/C(=C/c1ccc(CNC(=O)C(=O)Nc2cc(Cl)cc(Cl)c2)o1)C(=O)NCc1cccnc1 | 30 | 54* | -46 | 92* | 9 | 13 | 45*
COc1ccc(-c2cc(C(=O)Nc3ccccc3O)c3ccccc3n2)cc1OC | 1 | -25 | -3 | -1 | 19 | -10 | .
CCOc1ccccc1/C=C(/NC(=O)c1ccccc1)C(=O)NC(C)c1ccccc1 (stereo unspecified) | -11 | 4 | 10 | 16 | 1 | 23 | .
CCN1CCN(C(=O)C23CCC(C)(C(=O)C2Br)C3(C)C)CC1 (stereo unspecified) | 10 | -1 | 3 | 12 | 8 | 18 | .
CCC(=O)Nc1nc(C)c(-c2csc(Nc3cccc(O)c3)n2)s1 | 38 | 62* | -4 | -59 | -12 | -50 | 87*
Cc1ccc(-c2ccc(CN3C(C(C)C)C(=O)N(Cc4cn(CCC5OCCO5)nn4)CCS3(=O)=O)cc2)c(C)c1 (stereo unspecified) | 21 | 65* | -14 | 16 | . | -18 | 36
CCC(=NCCc1c(C)[nH]c2ccc(C)cc12)C1=C(O)CC(c2ccccc2)CC1=O (stereo unspecified) | 12 | 57* | -20 | 22 | 12 | 28 | 78*
Cc1ccc(-c2c(C#N)c(N)n3c(nc4ccccc43)c2C#N)cc1 | 38 | 55* | -37 | 47 | 6 | -1 | 50*
CCOC(=O)c1c(C)n(C)c2ccc(OCC(O)CNC(CC)CO)cc12 (stereo unspecified) | 1 | 3 | -4 | 2 | 3 | 4 | .
COc1ccc(-c2[nH]ncc2/C=N\NC(=O)c2cccs2)cc1OC | -15 | -33 | 0 | 9 | 5 | 10 | .
Cc1ccccc1-c1ccc(CN2C(C)C(=O)N(Cc3cn(Cc4ccco4)nn3)CCS2(=O)=O)cc1 (stereo unspecified) | -6 | 60* | 7 | 27 | . | 2 | 19
CC1(C)CC(=O)C2=C(C1)N(CCN1CCOCC1)C1=C(C(=O)CC(C)(C)C1)C2c1ccc(Cl)cc1 | 4 | 57* | 0 | -4 | 11 | 24 | 3
CCOC(=O)C1(C(=O)OCC)COC(=O)C1CN1Cc2cc3ccccc3nc2C1 (stereo unspecified) | -8 | 69* | -2 | 17 | 1 | 24 | 74*
O=C(CSc1nc(C2CC2)nc2ccccc12)Nc1ccccc1Cl | 0 | 60* | -36 | 9 | 8 | 2 | 8
COc1cccc(N2CCN(c3nc(-c4ccccc4C)cc(=O)[nH]3)CC2)c1 | -85 | 67* | -6 | 104* | -42 | -53 | 39
CC(=O)Nc1ccc(NC(=O)Cc2ccc(-c3ccccc3)cc2)cc1 | -4 | -7 | -7 | 2 | 1 | 3 | .
CCCCC(CC)C(=O)NCc1ccc(F)cc1 (stereo unspecified) | 7 | -2 | 5 | 4 | 2 | 13 | .
N#CC(C#N)=C1C=CC=CN1/C(=C\c1ccccc1)C(=O)c1cccs1 | -53 | 13 | -26 | 12 | 8 | -38 | .
CC(=O)c1sc(NC(=O)CCS(=O)(=O)c2ccc(Cl)cc2)nc1C | -21 | 56* | 4 | 35 | -1 | -8 | 40*
Cc1ccc(S(=O)(=O)N2CCCN(C)c3nc4ccccc4nc32)cc1 | -13 | -10 | -8 | 19 | -2 | -1 | .
SMILES | Shn3 inh set2 | CF NFkB block | KKLEB cytotox | Peg3 promoter | LMP1 NFkB inh | HIF-2a block | CF NFkB conf
CS(=O)(=O)Nc1cccc(-c2cc(NC=O)c3ncc(-c4ccc(F)cc4)n3c2)c1 | 48 | 52* | -28 | 41 | . | -25 | 53*
Cc1ccc(NC(=O)CSc2ncnc3ccccc23)cc1S(=O)(=O)N1CCOCC1 | 9 | 56* | -21 | 19 | 13 | 29 | 73*
O=S(=O)(Nc1cc(C(F)(F)F)ccc1N1CCOCC1)c1ccccc1 | 8 | 8 | 2 | 3 | -4 | 13 | .
CC1C(c2ccccc2)OCCN1C(=S)Nc1ccc(S(=O)(=O)N2CCCCC2)cc1 (stereo unspecified) | -6 | 58* | -1 | 20 | -2 | 16 | 60*
COc1ccc(NC(=S)NNS(=O)(=O)c2ccc3ccccc3c2)c(OC)c1 | -12 | 6 | 7 | -2 | 1 | 7 | .
CN(c1ccccc1)S(=O)(=O)c1ccc(NC(=O)c2ccccc2)cc1 | -5 | 2 | -2 | -18 | -1 | -38 | .
CCCCC(=O)Nc1cc(OC)c(NC(=O)C2CCCCC2)cc1OC | 4 | -4 | -2 | 2 | -11 | 13 | .
CCn1c(/C=C/c2ccc(O)c(O)c2)nc2ccccc2c1=O | 4 | 8 | 1 | -6 | 4 | 3 | .
CCn1c2ccccc2c2cc(NC(C)=O)ccc21 | -11 | -4 | 4 | -4 | 5 | 7 | .
COc1ccc(NC(=O)c2ccc([N+](=O)[O-])o2)cc1 | 9 | 51* | -11 | 43 | -29 | -4 | 34
Cc1oncc1C(=O)NC(C)C | 3 | -19 | 9 | 29 | 1 | -1 | .
COc1cccc(NC(=O)CN(C)CC(=O)Nc2ccc(C)c([N+](=O)[O-])c2)c1 | 38 | 66* | 0 | 8 | 2 | 2 | 76*
O=S1(=O)CCO[C@H]2Cc3ccccc3[C@H]2N1Cc1ccccc1Br | 21 | 0 | -1 | 17 | 8 | 8 | .
Fc1ccc(Nc2ccnc(Nc3ccc(F)cc3)n2)cc1 | -33 | 58* | -17 | -195 | -23 | -274 | 56*
O=[N+]([O-])c1cc(Cl)ccc1Sc1cccc2cccnc12 | -2 | 4 | -6 | 5 | 6 | -14 | .
CCCn1c(C(C)Nc2nc(-c3cc(Cl)c(N)c(Cl)c3)cs2)nc2cc(Cl)c(N3CCCCC3)cc21 (stereo unspecified) | 7 | 17 | 9 | 22 | -5 | 17 | .
